# Data as given in PubChem BioAssay AID1159580 (chemical genetic matrix, 2015).
# Out of some 5,500 compounds screened, about 2,000 (36%) were called active. Roughly 18% stayed inconclusive and do not appear here. Some of the results follow. A number with no mark means an inactive call. Rule as the data show it: active = normalized growth mostly below about 0.91 (no sharp cut-off); inconclusive = no clear call, values can overlap the other calls; inactive = mostly above about 0.92.
# Experiment: chemical genetic growth profiling, strain panel (AID 1159580);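 also: tested at 20 µM; growth read once vehicle control cultures reached saturation at 30 °C; 1 = growth at the plate median or of vehicle wells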
# Settings: growth OD
# [1] = S. cerevisiae deletion strains, locus YDR150W, strain NUM1, stronger effect = lower value
# [2] = S. cerevisiae deletion strains, locus YGR229C, strain SMI1, stronger effect = lower value
# [3] = S. cerevisiae deletion strains, locus YJR075W, strain HOC1, stronger effect = lower value
# [4] = S. cerevisiae deletion strains, locus YMR263W, strain SAP30, stronger effect = lower value
compound,measurement,setting,value
C[N+](C)(C)CCO,normalized growth,"S. cerevisiae deletion strains, locus YAL040C, strain CLN3, stronger effect = lower value",1.04
same,normalized growth,"S. cerevisiae deletion strains, locus YCL061C, strain MRC1 (second series), stronger effect = lower value",1.02
same,normalized growth,[1],1.05
same,normalized growth,"S. cerevisiae deletion strains, locus YER002W, strain NOP16, stronger effect = lower value",0.998
same,normalized growth,[2],1.06
same,normalized growth,[3],1.09 [resistant] (active)
same,normalized growth,[4],1.01
same,normalized growth,"S. cerevisiae deletion strains, locus YNL175C, strain NOP13, stronger effect = lower value",1.02
same,normalized growth,"S. cerevisiae deletion strains, locus YNL197C, strain WHI3, stronger effect = lower value",0.996
same,normalized growth,"S. cerevisiae deletion strains, locus YNL224C, strain SQS1, stronger effect = lower value",1.01
same,normalized growth,"S. cerevisiae deletion strains, locus YOR083W, strain WHI5 (second series), stronger effect = lower value",1.08
Cc1cccc(NC(=S)NCc2ccncc2)c1,normalized growth,"S. cerevisiae deletion strains, locus YAL013W, strain DEP1, stronger effect = lower value",1
same,normalized growth,"S. cerevisiae deletion strains, locus YBR229C, strain ROT2, stronger effect = lower value",1
same,normalized growth,"S. cerevisiae deletion strains, locus YDL101C, strain DUN1, stronger effect = lower value",0.988
same,normalized growth,[1],1
same,normalized growth,"S. cerevisiae deletion strains, locus YEL061C, strain CIN8, stronger effect = lower value",1.01
same,normalized growth,"S. cerevisiae deletion strains, locus YGR078C, strain PAC10, stronger effect = lower value",1.01
same,normalized growth,[2],0.992
same,normalized growth,"S. cerevisiae deletion strains, locus YHR030C, strain SLT2, stronger effect = lower value",0.857
same,normalized growth,"S. cerevisiae deletion strains, locus YHR087W, strain rtc3, stronger effect = lower value",0.99
same,normalized growth,"S. cerevisiae deletion strains, locus YJL187C, strain SWE1, stronger effect = lower value",1.02
same,normalized growth,"S. cerevisiae deletion strains, locus YJR043C, strain POL32, stronger effect = lower value",1
same,normalized growth,[3],0.987
same,normalized growth,"S. cerevisiae deletion strains, locus YLR039C, strain RIC1, stronger effect = lower value",1.01
same,normalized growth,"S. cerevisiae deletion strains, locus YLR058C, strain SHM2 (second series), stronger effect = lower value",1.01
same,normalized growth,"S. cerevisiae deletion strains, locus YLR085C, strain ARP6, stronger effect = lower value",0.88
same,normalized growth,"S. cerevisiae deletion strains, locus YLR262C, strain YPT6, stronger effect = lower value",1.01
same,normalized growth,"S. cerevisiae deletion strains, locus YML094W, strain GIM5, stronger effect = lower value",0.974
same,normalized growth,"S. cerevisiae deletion strains, locus YMR219W, strain ESC1, stronger effect = lower value",1.01
same,normalized growth,[4],0.981
same,normalized growth,"S. cerevisiae deletion strains, locus YNL153C, strain GIM3, stronger effect = lower value",0.993
same,normalized growth,"S. cerevisiae deletion strains, locus YNL298W, strain CLA4 (second series), stronger effect = lower value",1.01
same,normalized growth,"S. cerevisiae deletion strains, locus YNL322C, strain KRE1, stronger effect = lower value",1.01
same,normalized growth,"S. cerevisiae deletion strains, locus YNR030W, strain Alg12, stronger effect = lower value",1.03
same,normalized growth,"S. cerevisiae deletion strains, locus YPL055C, strain LGE1, stronger effect = lower value",1.03
same,normalized growth,"S. cerevisiae deletion strains, locus YPL241C, strain CIN2, stronger effect = lower value",0.998
same,normalized growth,"S. cerevisiae deletion strains, locus YPR135W, strain CTF4, stronger effect = lower value",0.928
same,normalized growth,"S. cerevisiae strains, strain wild type, stronger effect = lower value",0.997
